Experimental data taken from publication PMC7862700, “An all-to-all approach to the identification of sequence-specific readers for epigenetic DNA modifications on cytosine”.

Key:
Assay in all cases: DAPPL (digital affinity profiling via proximity ligation, sequencing); 10 mM Tris-HCl pH 7.5, 50 mM NaCl, 1 mM DTT, 4% glycerol, room temperature, 30 min; GST-TFs on glutathione beads, 16-mer random dsDNA library, 0.1% formaldehyde crosslink after washing; high values mean tight binding
FEV = molecular target: T1, FEV (Homo sapiens, UniProt Q99581 1-238); settings: protein: recombinant; tags: N-terminal GST; dsDNA, one strand shown
T1 sequence: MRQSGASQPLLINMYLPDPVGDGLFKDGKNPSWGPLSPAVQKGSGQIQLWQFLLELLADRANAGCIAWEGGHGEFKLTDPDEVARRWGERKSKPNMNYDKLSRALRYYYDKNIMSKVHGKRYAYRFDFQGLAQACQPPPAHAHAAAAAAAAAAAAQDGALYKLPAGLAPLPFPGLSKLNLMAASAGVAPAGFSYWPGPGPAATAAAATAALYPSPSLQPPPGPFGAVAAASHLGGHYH
In short: (§1)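 Human transcription factors were made in yeast as GST fusions, captured on glutathione beads and barcoded with DNA. With a tag-only sample included, the pool was incubated with 200 nmole of a random double-stranded 16-mer DNA library in Tris/NaCl/DTT/glycerol buffer at room temperature for 30 min, then crosslinked with 0.1% formaldehyde after washing, ligated by proximity, amplified and sequenced. For binding signal, each hexamer's read frequency for a factor is divided by its frequency for the tag-only sample.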

ETV5 = ETV5 (Homo sapiens, UniProt P41161 1-510); settings: protein: recombinant; tags: N-terminal GST; dsDNA, one strand shown
ETV5, sequence (P41161 whole entry): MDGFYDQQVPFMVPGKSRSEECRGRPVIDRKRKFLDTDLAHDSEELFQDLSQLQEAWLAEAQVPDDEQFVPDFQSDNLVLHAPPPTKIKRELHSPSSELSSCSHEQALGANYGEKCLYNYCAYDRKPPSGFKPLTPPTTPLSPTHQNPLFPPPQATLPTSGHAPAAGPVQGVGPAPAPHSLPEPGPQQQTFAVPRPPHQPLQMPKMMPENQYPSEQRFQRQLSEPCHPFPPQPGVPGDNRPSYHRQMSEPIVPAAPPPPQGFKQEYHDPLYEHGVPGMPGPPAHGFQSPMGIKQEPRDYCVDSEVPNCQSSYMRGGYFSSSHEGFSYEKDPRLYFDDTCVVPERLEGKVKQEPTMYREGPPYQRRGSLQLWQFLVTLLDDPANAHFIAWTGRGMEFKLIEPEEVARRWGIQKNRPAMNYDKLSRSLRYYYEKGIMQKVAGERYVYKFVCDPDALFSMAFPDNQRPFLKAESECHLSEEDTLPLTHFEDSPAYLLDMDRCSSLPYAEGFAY
In short: as §1

HSF1 = HSF1 (Homo sapiens, UniProt Q00613 1-529); settings: protein: recombinant; tags: N-terminal GST; chain copies: 3; dsDNA, one strand shown
HSF1, sequence (Q00613 whole entry): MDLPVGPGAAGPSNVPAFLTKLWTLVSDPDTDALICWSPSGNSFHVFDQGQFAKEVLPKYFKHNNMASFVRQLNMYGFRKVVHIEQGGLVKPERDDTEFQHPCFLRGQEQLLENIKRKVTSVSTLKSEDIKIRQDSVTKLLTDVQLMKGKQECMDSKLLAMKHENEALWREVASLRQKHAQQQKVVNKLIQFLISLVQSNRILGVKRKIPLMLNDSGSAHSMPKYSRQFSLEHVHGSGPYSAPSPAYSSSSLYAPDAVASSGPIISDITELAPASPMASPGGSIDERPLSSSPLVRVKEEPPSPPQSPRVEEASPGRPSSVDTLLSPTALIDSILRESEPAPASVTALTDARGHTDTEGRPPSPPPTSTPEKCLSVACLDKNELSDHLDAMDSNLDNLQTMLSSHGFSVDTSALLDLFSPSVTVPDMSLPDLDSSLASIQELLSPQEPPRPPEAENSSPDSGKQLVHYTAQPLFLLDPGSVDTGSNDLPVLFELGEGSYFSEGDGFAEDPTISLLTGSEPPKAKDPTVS
In short: as §1

SPIC = molecular target: T2, SPIC (Homo sapiens, UniProt Q8N5J4 1-248); settings: protein: recombinant; tags: N-terminal GST; dsDNA, one strand shown
T2 sequence: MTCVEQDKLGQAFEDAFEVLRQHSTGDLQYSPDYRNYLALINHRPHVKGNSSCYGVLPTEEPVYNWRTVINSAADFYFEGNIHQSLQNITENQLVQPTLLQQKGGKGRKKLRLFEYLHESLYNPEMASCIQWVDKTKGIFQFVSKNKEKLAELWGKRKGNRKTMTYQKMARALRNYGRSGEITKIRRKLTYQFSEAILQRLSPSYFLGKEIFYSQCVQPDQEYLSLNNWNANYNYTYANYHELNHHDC
In short: as §1

ELF4 = ELF4 (Homo sapiens, UniProt Q99607 1-663); settings: protein: recombinant; tags: N-terminal GST; dsDNA, one strand shown
ELF4, sequence (Q99607 whole entry): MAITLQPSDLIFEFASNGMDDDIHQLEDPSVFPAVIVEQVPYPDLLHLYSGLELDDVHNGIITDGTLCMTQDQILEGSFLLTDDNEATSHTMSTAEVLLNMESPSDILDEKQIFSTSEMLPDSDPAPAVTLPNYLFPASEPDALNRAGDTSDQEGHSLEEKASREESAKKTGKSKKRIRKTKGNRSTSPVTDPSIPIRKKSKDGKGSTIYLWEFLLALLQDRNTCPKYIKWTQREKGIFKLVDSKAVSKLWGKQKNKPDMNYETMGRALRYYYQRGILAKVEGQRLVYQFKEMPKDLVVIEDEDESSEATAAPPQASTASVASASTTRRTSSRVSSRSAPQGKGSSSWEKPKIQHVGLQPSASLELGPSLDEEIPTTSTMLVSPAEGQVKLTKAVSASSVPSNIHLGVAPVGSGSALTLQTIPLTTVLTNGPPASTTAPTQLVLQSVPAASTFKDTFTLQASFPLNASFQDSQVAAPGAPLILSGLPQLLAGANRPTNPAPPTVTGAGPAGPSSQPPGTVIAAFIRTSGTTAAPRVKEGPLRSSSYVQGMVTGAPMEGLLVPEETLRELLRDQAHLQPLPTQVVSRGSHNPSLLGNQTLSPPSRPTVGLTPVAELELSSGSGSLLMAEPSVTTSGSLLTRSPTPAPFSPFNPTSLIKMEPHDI
In short: as §1

ELK4 = molecular target: T3, ELK4 (Homo sapiens, UniProt P28324-2 1-405); settings: protein: recombinant; tags: N-terminal GST; dsDNA, one strand shown
T3 sequence: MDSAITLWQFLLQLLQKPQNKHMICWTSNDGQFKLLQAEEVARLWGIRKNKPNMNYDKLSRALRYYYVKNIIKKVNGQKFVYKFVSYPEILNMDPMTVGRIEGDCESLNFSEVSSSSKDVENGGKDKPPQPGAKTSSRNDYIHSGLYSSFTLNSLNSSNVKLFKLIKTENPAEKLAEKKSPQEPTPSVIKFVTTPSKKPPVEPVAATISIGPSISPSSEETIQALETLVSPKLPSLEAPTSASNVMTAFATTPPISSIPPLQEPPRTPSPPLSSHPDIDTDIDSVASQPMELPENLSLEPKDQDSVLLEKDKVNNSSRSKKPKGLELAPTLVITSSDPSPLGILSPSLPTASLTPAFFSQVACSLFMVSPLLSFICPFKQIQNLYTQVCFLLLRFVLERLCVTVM
In short: as §1

ETV2 = molecular target: T4, ETV2 (Homo sapiens, UniProt O00321 1-342); settings: protein: recombinant; tags: N-terminal GST; dsDNA, one strand shown
T4 sequence: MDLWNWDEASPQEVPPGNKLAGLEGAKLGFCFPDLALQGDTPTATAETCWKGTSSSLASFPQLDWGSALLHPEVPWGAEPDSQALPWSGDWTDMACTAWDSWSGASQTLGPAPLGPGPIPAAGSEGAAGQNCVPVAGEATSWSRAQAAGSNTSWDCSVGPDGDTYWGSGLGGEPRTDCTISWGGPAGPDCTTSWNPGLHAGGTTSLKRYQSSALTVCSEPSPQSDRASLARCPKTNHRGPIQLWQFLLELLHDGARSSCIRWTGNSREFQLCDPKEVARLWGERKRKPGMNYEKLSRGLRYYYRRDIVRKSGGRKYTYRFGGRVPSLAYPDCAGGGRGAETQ
In short: as §1

ELF3 = molecular target: T5, ELF3 (Homo sapiens, UniProt P78545 1-371); settings: protein: recombinant; tags: N-terminal GST; dsDNA, one strand shown
T5 sequence: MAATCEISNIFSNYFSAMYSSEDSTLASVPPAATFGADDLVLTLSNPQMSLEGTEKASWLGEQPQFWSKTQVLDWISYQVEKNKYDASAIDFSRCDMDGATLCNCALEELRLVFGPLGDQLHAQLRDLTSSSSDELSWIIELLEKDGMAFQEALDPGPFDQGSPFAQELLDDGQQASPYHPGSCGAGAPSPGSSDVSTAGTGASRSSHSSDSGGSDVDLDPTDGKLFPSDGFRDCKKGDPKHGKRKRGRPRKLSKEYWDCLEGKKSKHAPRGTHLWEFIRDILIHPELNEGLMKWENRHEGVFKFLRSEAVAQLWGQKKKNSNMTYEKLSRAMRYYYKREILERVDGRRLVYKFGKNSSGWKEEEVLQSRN
In short: as §1

CRX = CRX (Homo sapiens, UniProt O43186 1-299); settings: protein: recombinant; tags: N-terminal GST; dsDNA, one strand shown
CRX, sequence (O43186 whole entry): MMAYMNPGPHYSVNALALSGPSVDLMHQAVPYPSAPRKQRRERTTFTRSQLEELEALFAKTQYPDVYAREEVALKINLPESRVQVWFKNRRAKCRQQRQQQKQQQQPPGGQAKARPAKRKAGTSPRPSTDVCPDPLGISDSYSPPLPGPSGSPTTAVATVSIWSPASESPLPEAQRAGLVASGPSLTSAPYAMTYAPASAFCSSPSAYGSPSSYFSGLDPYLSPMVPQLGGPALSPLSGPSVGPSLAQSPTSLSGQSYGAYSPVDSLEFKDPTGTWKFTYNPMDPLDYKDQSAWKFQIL
In short: as §1

ETV1 = ETV1 (Homo sapiens, UniProt P50549 1-477); settings: protein: recombinant; tags: N-terminal GST; dsDNA, one strand shown
ETV1, sequence (P50549 whole entry): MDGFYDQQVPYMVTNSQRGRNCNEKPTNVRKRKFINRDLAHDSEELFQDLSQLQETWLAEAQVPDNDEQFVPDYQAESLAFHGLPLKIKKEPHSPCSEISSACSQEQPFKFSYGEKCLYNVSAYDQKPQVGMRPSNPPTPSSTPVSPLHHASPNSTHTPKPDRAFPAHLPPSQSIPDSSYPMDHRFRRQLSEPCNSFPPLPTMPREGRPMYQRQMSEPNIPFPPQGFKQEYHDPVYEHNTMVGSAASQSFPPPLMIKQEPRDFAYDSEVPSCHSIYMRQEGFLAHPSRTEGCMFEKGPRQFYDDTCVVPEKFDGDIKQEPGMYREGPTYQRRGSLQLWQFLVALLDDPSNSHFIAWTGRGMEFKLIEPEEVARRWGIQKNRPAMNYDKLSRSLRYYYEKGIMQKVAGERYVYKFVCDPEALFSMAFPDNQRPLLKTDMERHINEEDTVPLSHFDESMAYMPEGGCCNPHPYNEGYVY
In short: as §1

ERF = molecular target: T6, ERF (Homo sapiens, UniProt P50548 1-548); settings: protein: recombinant; tags: N-terminal GST; dsDNA, one strand shown
T6 sequence: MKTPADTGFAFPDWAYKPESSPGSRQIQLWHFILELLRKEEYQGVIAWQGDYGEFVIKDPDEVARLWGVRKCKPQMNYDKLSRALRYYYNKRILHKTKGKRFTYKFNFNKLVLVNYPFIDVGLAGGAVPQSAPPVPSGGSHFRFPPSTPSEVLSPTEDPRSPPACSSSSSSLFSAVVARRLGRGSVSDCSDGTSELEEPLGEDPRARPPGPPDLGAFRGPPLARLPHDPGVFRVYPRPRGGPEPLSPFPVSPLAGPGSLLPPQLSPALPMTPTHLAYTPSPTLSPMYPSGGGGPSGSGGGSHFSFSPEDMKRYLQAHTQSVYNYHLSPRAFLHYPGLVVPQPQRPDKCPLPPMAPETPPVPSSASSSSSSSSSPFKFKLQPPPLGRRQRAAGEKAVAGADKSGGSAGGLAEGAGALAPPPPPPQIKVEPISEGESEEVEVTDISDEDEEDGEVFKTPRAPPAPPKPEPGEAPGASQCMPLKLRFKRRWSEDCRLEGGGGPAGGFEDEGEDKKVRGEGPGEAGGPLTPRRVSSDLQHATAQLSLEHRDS
In short: as §1

ETV3L = molecular target: T7, ETV3L (Homo sapiens, UniProt Q6ZN32 1-361); settings: protein: recombinant; tags: N-terminal GST; dsDNA, one strand shown
T7 sequence: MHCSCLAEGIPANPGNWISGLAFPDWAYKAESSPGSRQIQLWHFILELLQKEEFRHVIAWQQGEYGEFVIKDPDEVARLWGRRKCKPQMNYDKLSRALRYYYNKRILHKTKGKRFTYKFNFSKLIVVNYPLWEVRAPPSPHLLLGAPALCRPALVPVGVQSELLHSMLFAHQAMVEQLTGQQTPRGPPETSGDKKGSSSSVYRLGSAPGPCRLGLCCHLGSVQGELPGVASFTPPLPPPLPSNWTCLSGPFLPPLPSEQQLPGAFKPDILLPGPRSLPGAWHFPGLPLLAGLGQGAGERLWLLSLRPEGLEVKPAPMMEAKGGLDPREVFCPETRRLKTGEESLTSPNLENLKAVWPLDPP
In short: as §1

ETS2 = molecular target: T8, ETS2 (Homo sapiens, UniProt P15036 1-469); settings: protein: recombinant; tags: N-terminal GST; dsDNA, one strand shown
T8 sequence: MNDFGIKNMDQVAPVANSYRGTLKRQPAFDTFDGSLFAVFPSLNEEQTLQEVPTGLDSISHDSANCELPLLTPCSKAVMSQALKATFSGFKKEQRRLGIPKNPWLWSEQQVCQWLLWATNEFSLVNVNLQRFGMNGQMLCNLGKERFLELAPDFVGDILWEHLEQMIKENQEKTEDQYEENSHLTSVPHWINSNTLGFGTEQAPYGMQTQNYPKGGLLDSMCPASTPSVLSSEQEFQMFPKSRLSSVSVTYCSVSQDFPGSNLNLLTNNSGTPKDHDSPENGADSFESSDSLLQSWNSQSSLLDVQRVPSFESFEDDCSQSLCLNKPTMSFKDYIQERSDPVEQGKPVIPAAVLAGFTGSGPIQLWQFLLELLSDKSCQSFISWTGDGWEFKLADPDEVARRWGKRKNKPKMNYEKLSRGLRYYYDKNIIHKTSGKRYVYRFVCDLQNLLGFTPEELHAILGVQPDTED
In short: as §1

SPDEF = molecular target: T9, SPDEF (Homo sapiens, UniProt O95238 1-335); settings: protein: recombinant; tags: N-terminal GST; dsDNA, one strand shown
T9 sequence: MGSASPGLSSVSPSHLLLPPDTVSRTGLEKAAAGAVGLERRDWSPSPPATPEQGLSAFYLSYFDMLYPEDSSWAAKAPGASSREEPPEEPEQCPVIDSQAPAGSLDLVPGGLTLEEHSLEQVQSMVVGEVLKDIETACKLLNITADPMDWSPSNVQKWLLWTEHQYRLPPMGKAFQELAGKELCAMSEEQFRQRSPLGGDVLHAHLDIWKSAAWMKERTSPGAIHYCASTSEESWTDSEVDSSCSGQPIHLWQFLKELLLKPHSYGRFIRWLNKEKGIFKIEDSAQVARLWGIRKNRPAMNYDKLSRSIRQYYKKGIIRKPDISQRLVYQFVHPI
In short: as §1

ETV7 = molecular target: T10, ETV7 (Homo sapiens, UniProt Q9Y603 1-341); settings: protein: recombinant; tags: N-terminal GST; dsDNA, one strand shown
T10 sequence: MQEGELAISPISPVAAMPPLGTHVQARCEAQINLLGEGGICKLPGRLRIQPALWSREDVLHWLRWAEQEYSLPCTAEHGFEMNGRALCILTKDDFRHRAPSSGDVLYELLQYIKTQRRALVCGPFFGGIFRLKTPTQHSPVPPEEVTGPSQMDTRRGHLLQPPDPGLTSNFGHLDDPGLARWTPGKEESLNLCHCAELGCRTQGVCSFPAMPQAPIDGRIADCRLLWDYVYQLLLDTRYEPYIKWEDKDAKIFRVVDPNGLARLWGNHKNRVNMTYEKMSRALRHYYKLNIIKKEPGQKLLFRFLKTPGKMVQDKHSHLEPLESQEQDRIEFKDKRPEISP
In short: as §1

ELF5 = molecular target: T11, ELF5 (Homo sapiens, UniProt Q9UKW6-2 1-255); settings: protein: recombinant; tags: N-terminal GST; dsDNA, one strand shown
T11 sequence: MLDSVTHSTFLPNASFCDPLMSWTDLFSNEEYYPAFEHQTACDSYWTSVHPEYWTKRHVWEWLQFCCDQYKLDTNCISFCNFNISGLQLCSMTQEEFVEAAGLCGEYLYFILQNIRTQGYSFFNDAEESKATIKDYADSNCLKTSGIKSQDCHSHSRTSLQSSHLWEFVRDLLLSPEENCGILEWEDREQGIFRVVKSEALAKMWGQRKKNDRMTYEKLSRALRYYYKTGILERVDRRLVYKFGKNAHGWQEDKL
In short: as §1

ETV3 = molecular target: T12, ETV3 (Homo sapiens, UniProt P41162-2 1-143); settings: protein: recombinant; tags: N-terminal GST; dsDNA, one strand shown
T12 sequence: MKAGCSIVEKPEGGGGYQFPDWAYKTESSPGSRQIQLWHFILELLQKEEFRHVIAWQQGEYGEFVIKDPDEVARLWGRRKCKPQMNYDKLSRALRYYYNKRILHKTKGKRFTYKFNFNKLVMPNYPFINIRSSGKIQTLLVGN
In short: as §1

ETV6 = ETV6 (Homo sapiens, UniProt P41212 1-452); settings: protein: recombinant; tags: N-terminal GST; dsDNA, one strand shown
ETV6, sequence (P41212 whole entry): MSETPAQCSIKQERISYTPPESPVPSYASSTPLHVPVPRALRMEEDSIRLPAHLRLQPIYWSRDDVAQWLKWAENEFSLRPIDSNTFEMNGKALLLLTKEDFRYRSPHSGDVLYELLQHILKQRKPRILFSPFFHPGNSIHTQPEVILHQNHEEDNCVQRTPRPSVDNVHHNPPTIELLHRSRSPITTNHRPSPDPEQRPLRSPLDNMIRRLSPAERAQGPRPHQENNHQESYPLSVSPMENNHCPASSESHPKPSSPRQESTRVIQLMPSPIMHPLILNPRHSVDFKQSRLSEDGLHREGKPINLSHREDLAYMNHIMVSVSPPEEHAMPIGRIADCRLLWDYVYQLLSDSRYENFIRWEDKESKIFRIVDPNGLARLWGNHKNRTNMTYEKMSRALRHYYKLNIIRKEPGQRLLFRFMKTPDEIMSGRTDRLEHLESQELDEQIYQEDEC
In short: as §1

In the case of CTTAGT, the binding signal (FEV) is reported as 1.13 fold enrichment (6-mer frequency, TF over GST control), the binding signal (ETV5) is reported as 1.3 fold enrichment (6-mer frequency, TF over GST control) and the binding signal (HSF1) is reported as 1.49 fold enrichment (6-mer frequency, TF over GST control). The binding signal (SPIC) was 1.09 fold enrichment (6-mer frequency, TF over GST control), the binding signal (ELF4) was 1.26 fold enrichment (6-mer frequency, TF over GST control) and the binding signal (ELK4) was 1.12 fold enrichment (6-mer frequency, TF over GST control). The binding signal (ETV2) was 1.06 fold enrichment (6-mer frequency, TF over GST control), the binding signal (ELF3) was 1.18 fold enrichment (6-mer frequency, TF over GST control) and the binding signal (CRX) was 1.98 fold enrichment (6-mer frequency, TF over GST control). For the same sequence, the binding signal (ETV1) was 1.17 fold enrichment (6-mer frequency, TF over GST control), the binding signal (ERF) was 1.29 fold enrichment (6-mer frequency, TF over GST control) and the binding signal (ETV3L) was 1.18 fold enrichment (6-mer frequency, TF over GST control). For the same sequence, the binding signal (ETS2) was 1.15 fold enrichment (6-mer frequency, TF over GST control), the binding signal (SPDEF) was 1.2 fold enrichment (6-mer frequency, TF over GST control) and the binding signal (ETV7) was 1.07 fold enrichment (6-mer frequency, TF over GST control). For the same sequence, the binding signal (ELF5) was 1.13 fold enrichment (6-mer frequency, TF over GST control), the binding signal (ETV3) was 1.31 fold enrichment (6-mer frequency, TF over GST control) and the binding signal (ETV6) was 1.24 fold enrichment (6-mer frequency, TF over GST control).
